Measured values taken from PubChem BioAssay AID1159580 (chemical genetic matrix, 2015).
Screen size: about 5,500 compounds; about 2,000 (36%) were called active. Another 18% or so got no clear call; they are omitted. Rule as the data show it: active = normalized growth mostly below about 0.91 (no sharp cut-off); inconclusive = no clear call, values can overlap the other calls; inactive = mostly above about 0.92. This is one part of the list.

Experiment: chemical genetic growth profiling, strain panel (AID 1159580);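 also: tested at 20 µM; growth read once vehicle control cultures reached saturation at 30 °C; 1 = growth at the plate median or of vehicle wells; lower values mean less growth of the strain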
Conditions: S. cerevisiae deletion strains, growth OD

Measured: normalized growth

NC(=O)CCCCC1CCSS1 (configuration not stated)
inactive: locus YHR030C, strain SLT2, active compounds read low 1.02 | locus YHR079C, strain IRE1, active compounds read low 0.976 | locus YJL095W, strain BCK1, active compounds read low 1.01 | locus YJR066W, strain TOR1, active compounds read low 0.955 | locus YLR113W, strain HOG1, active compounds read low 1.02 | locus YNL183C, strain NPR1, active compounds read low 0.966 | locus YOR231W, strain MKK1, active compounds read low 0.986 | locus YPL256C, strain CLN2, active compounds read low 1.01

O=C(O)CCCC[C@@H]1CCSS1
inactive: locus YAL013W, strain DEP1, active compounds read low 0.962 | locus YAL040C, strain CLN3, active compounds read low 0.933 | locus YCL061C, strain MRC1 (second series), active compounds read low 0.979 | locus YDR150W, strain NUM1, active compounds read low 0.996 | locus YDR363W, strain ESC2, active compounds read low 0.971 | locus YER002W, strain NOP16, active compounds read low 0.968 | locus YGR229C, strain SMI1, active compounds read low 0.957 | locus YMR307W, strain GAS1, active compounds read low 0.962 | locus YNL153C, strain GIM3, active compounds read low 1.01 | locus YNL175C, strain NOP13, active compounds read low 0.979 | locus YNL197C, strain WHI3, active compounds read low 0.972 | locus YNL224C, strain SQS1, active compounds read low 0.977 | locus YOR083W, strain WHI5 (second series), active compounds read low 0.937 | locus YPL055C, strain LGE1, active compounds read low 0.989
